Records with an inconclusive call do not appear. Activity calls are given as the source filed them. Calls follow the shape of the dose curve; as a rule, active = well fitted inhibition curve with a large enough effect in the repeat runs; inconclusive = weak or mixed curves; inactive = no such curve, though single readings can be large or run the other way.

The values that follow come from PubChem BioAssay (Tox21).
Potency is read from the fitted curve at half-maximal effect.

Sequence of Cytochrome P450 2C19 (Homo sapiens) (P33261 whole entry, looked up): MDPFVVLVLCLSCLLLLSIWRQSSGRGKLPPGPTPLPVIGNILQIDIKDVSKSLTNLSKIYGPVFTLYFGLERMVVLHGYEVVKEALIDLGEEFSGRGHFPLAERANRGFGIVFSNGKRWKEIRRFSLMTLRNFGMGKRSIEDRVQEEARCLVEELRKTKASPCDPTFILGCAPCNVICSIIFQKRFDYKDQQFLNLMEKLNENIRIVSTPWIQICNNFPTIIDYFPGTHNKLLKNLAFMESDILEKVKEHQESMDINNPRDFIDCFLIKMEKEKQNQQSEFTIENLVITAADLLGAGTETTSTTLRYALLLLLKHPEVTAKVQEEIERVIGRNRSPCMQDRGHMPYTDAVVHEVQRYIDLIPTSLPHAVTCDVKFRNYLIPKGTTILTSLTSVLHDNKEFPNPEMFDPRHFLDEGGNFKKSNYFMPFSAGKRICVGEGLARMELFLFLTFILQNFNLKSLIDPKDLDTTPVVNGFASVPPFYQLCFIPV

The target of the first test is Cytochrome P450 2C19 (Homo sapiens) (UniProt P33261). The experiment in a line: Cytochrome P450 Family 2 Subfamily C Member 19 (CYP2C19) small molecule antagonists: luciferase reporter qHTS assay (AID 1671197). Also: nearly all actives have a fitted effect of over 65% in size. To be noted: P450-Glo CYP2C19 enzyme, luciferin luminescence, 1 h; series mostly up to 115 µM. An outline of the steps:
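Quantitative high-throughput screen of the Tox21 library using CYP2C19 with proluciferin substrate. Reaction: NADPH regeneration, 37C, 1 h, after 10 min compound preincubation at room temperature. Readout: luminescence.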
With `Nc1ccc(F)cc1`, the Potency entry is “inactive”. `Cc1ccc2c(c1[N+](=O)[O-])C(=O)c1ccccc1C2=O`: the Potency result is “inactive”. Same read-out and setting: next, `O=C(Oc1ccccc1)c1ccc2ccccc2c1O`: 79.6 µM (active); `CCCCCCCC(=O)Oc1c(Br)cc(C#N)cc1Br`: 35.5 µM (active); `CC(=O)NNC(C)=O`: “inactive”.

`CCOC(=O)N1CCC(Nc2ccc(Cl)cc2N)CC1`: the Potency was 4.36 µM (active). For `COc1ccc(-c2cc(=S)ss2)cc1`, the Potency was 9.77 µM (active).

In the case of `Cc1ccc(Cl)cc1N`, the Potency was 36.2 µM (active).

For the molecule `CC(C)(C)C1(CCc2ccc(Cl)cc2)CO1` (stereo not given), the Potency was 1.26 µM (active). With `CCCCCCCC/C=C\CCCCCCCC(=O)OCCO`, the Potency is 52.9 µM (active). Regarding `CCCc1nc2c(C)cc(-c3nc4ccccc4n3C)cc2n1Cc1ccc(-c2ccccc2C(=O)O)cc1`, the Potency is 7.76 µM (active). With `O=C1[C@@H]2[C@H]3CC[C@H](C3)[C@@H]2C(=O)N1CCCCN1CCN(c2ncccn2)CC1`, the Potency result is “inactive”. Same read-out and setting: next, `O=C(C(=O)c1ccco1)c1ccco1`: 80.4 µM (active); `CC(C)(C(=O)c1cccnc1)c1cccnc1`: “inactive”. For the molecule `CCOc1ncc(F)c(=O)[nH]1`, the Potency result is “inactive”.

Take `CC(C)OC(=O)c1ccccc1C(=O)OC(C)C`: the Potency is 79.6 µM (active).

On to `CC(C)COC(=O)c1ccc(O)cc1`, for which the Potency was 3.17 µM (active).

With `CC(=O)OC(C)C[N+](C)(C)C` (stereo not given), the Potency result is “inactive”.

Consider `COc1ccc(/C=C/C(=O)c2ccc(OC)cc2OC)cc1`, for which the Potency was 3.89 µM (active). Same read-out and setting: in the case of `CC1CCCO1` (stereo not given) it was “inactive”; in that of `CC/C=C\C/C=C\C/C=C\CCCCCCCC(=O)OCC`, 64.8 µM (active). On to `CC1=C2[C@@H]([C@H](C)CC[C@H]2/C=C(\C)C(=O)O)[C@H](O)C1`, for which the Potency entry was “inactive”. As for `OCC(CO)n1cnc(-c2ccc(F)cc2)c1-c1ccnc(Oc2ccccc2)n1`, the Potency is 31.7 µM (active). Turning to `O=C1OC[C@H](Cc2cccc(O)c2)[C@H]1Cc1cccc(O)c1`, the Potency is 4.8 µM (active).

Take `COc1cc(S(=O)(=O)Nc2ccccc2)c(OC)cc1N`: the Potency was 15.9 µM (active). In the case of `Cc1cc(CCC(=O)OCCOCCOCCOC(=O)CCc2cc(C)c(O)c(C(C)(C)C)c2)cc(C(C)(C)C)c1O`, the Potency is 2.76 µM (active).

With `Cc1ccccc1S(N)(=O)=O`, the Potency entry was “inactive”.

As to `O=P(O)(O)Oc1ccccc1`, the Potency result was “inactive”. Turning to `C[C@@H]1[C@H](O)[C@@H](C)/C=C/C=C\C=C\C=C\C=C\C=C\C=C\[C@H](O[C@@H]2O[C@H](C)[C@@H](O)[C@H](N)[C@@H]2O)C[C@@H]2O[C@](O)(C[C@@H](O)C[C@@H](O)[C@H](O)CC[C@@H](O)C[C@@H](O)CC(=O)O[C@H]1C)C[C@H](O)[C@H]2C(=O)O` (stereo in doubt), the Potency result is “inactive”. Same read-out and setting: next, `c1ccc(CCCc2ccncc2)cc1`: 0.633 µM (active). Same read-out and setting: in the case of `COC(=O)c1sccc1S(N)(=O)=O` it was 79.6 µM (active).

With `CC1C(C)(C)C2=C(C(=O)CCC2)C1(C)C` (stereo not given), the Potency entry was “inactive”. On the same count and under the same terms, next, `C[C@@H]1C[C@H]2[C@@H]3CCC4=CC(=O)C=C[C@]4(C)[C@@]3(F)[C@@H](O)C[C@]2(C)[C@@]1(O)C(=O)COP(=O)(O)O`: “inactive”; `FC(F)(F)C(F)(F)C(F)(F)C(F)(F)CCI`: “inactive”; `O=C(/C=C/c1ccc([N+](=O)[O-])cc1)c1ccccc1`: 1.59 µM (active). As for `O=C1CC[C@@H](C(=O)O)N1`, the Potency result is “inactive”. On the same count and under the same terms, in the case of `CCCCCc1ccco1` it was 32.8 µM (active); in that of `O=C(c1ccccc1)C1CCC1`, “inactive”.

For another test, the target named is Cytochrome P450 2C9 (Homo sapiens) (UniProt P11712). The experiment in a line: Cytochrome P450 Family 2 Subfamily C Member 9 (CYP2C9) small molecule antagonists: luciferase reporter qHTS assay (AID 1671198). Also: nearly all actives have a fitted effect of over 50% in size. The following applies: P450-Glo CYP2C9 enzyme assay, luciferin luminescence; series mostly up to 115 µM. Summed up: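 P450-Glo proluciferin substrate with CYP2C9 enzyme; 10 min RT preincubation, then NADPH regeneration 1 h at 37C; luciferin detection reagent 20 min RT, luminescence in relative luminescence units.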
Sequence of Cytochrome P450 2C9 (Homo sapiens) (P11712 whole entry, looked up): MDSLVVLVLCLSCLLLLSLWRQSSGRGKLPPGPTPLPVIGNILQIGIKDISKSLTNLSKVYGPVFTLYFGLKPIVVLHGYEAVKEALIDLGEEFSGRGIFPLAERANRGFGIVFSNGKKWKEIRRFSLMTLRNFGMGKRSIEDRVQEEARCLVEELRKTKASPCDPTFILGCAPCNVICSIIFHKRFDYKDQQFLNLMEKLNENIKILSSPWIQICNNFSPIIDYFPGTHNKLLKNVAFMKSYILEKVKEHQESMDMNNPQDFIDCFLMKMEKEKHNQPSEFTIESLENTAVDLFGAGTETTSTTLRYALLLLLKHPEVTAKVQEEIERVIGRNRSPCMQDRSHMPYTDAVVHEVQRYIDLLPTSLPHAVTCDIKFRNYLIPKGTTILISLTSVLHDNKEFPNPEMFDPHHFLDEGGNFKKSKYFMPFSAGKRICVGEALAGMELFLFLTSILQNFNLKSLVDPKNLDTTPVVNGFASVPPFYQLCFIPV
As for `Nc1ccc(F)cc1`, the Potency result was “inactive”. For the molecule `Cc1ccc2c(c1[N+](=O)[O-])C(=O)c1ccccc1C2=O`, the Potency result was “inactive”. Consider `O=C(Oc1ccccc1)c1ccc2ccccc2c1O`, for which the Potency was 12.6 µM (active). With `CCCCCCCC(=O)Oc1c(Br)cc(C#N)cc1Br`, the Potency was 39.8 µM (active). Same read-out and setting: in the case of `CC(=O)NNC(C)=O` it was “inactive”. Take `CCOC(=O)N1CCC(Nc2ccc(Cl)cc2N)CC1`: the Potency was 8.71 µM (active). On to `COc1ccc(-c2cc(=S)ss2)cc1`, for which the Potency is 12.3 µM (active).

As to `CC(C)(C)C1(CCc2ccc(Cl)cc2)CO1` (stereo not given), the Potency is 17.8 µM (active). Consider `CCCCCCCC/C=C\CCCCCCCC(=O)OCCO`, for which the Potency is 18.8 µM (active). Take `CCCc1nc2c(C)cc(-c3nc4ccccc4n3C)cc2n1Cc1ccc(-c2ccccc2C(=O)O)cc1`: the Potency was 7.76 µM (active). In the case of `O=C1[C@@H]2[C@H]3CC[C@H](C3)[C@@H]2C(=O)N1CCCCN1CCN(c2ncccn2)CC1`, the Potency result is “inactive”.

Turning to `O=C(C(=O)c1ccco1)c1ccco1`, the Potency result was “inactive”. For `CC(C)(C(=O)c1cccnc1)c1cccnc1`, the Potency result is “inactive”. With `CCOc1ncc(F)c(=O)[nH]1`, the Potency result was “inactive”. Regarding `CC(C)OC(=O)c1ccccc1C(=O)OC(C)C`, the Potency was 39.9 µM (active). As for `CC(C)COC(=O)c1ccc(O)cc1`, the Potency was 25.2 µM (active). Consider `CC(=O)OC(C)C[N+](C)(C)C` (stereo not given), for which the Potency result is “inactive”. On the same count and under the same terms, in the case of `COc1ccc(/C=C/C(=O)c2ccc(OC)cc2OC)cc1` it was 6.92 µM (active). As for `CC1CCCO1` (stereo not given), the Potency entry was “inactive”. For the molecule `CC/C=C\C/C=C\C/C=C\CCCCCCCC(=O)OCC`, the Potency was 40.9 µM (active). Regarding `CC1=C2[C@@H]([C@H](C)CC[C@H]2/C=C(\C)C(=O)O)[C@H](O)C1`, the Potency result was “inactive”. For `OCC(CO)n1cnc(-c2ccc(F)cc2)c1-c1ccnc(Oc2ccccc2)n1`, the Potency was 35.6 µM (active). `O=C1OC[C@H](Cc2cccc(O)c2)[C@H]1Cc1cccc(O)c1`: the Potency was 13.5 µM (active). Take `COc1cc(S(=O)(=O)Nc2ccccc2)c(OC)cc1N`: the Potency was 35.6 µM (active). Same read-out and setting: in the case of `Cc1cc(CCC(=O)OCCOCCOCCOC(=O)CCc2cc(C)c(O)c(C(C)(C)C)c2)cc(C(C)(C)C)c1O` it was 0.617 µM (active). Take `Cc1ccccc1S(N)(=O)=O`: the Potency entry was “inactive”. Same read-out and setting: in the case of `O=P(O)(O)Oc1ccccc1` it was “inactive”; in that of `C[C@@H]1[C@H](O)[C@@H](C)/C=C/C=C\C=C\C=C\C=C\C=C\C=C\[C@H](O[C@@H]2O[C@H](C)[C@@H](O)[C@H](N)[C@@H]2O)C[C@@H]2O[C@](O)(C[C@@H](O)C[C@@H](O)[C@H](O)CC[C@@H](O)C[C@@H](O)CC(=O)O[C@H]1C)C[C@H](O)[C@H]2C(=O)O` (stereo in doubt), “inactive”; in that of `c1ccc(CCCc2ccncc2)cc1`, 2 µM (active). As for `COC(=O)c1sccc1S(N)(=O)=O`, the Potency entry was “inactive”. Consider `CC1C(C)(C)C2=C(C(=O)CCC2)C1(C)C` (stereo not given), for which the Potency entry was “inactive”.

Turning to `C[C@@H]1C[C@H]2[C@@H]3CCC4=CC(=O)C=C[C@]4(C)[C@@]3(F)[C@@H](O)C[C@]2(C)[C@@]1(O)C(=O)COP(=O)(O)O`, the Potency result was “inactive”. On to `FC(F)(F)C(F)(F)C(F)(F)C(F)(F)CCI`, for which the Potency result was “inactive”. Still for that read-out and setting: next, `O=C(/C=C/c1ccc([N+](=O)[O-])cc1)c1ccccc1`: 11.3 µM (active); `O=C1CC[C@@H](C(=O)O)N1`: “inactive”. For the molecule `CCCCCc1ccco1`, the Potency was 26 µM (active). For the molecule `O=C(c1ccccc1)C1CCC1`, the Potency result is “inactive”.
